Measurements: PubChem BioAssay (NCI)
The panel holds about 83,000 compounds, 20% with a hit somewhere; the sample as a whole holds those more often.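 Treatment: one concentration, 48 hours, 96-well format. Scoring: percent growth, with anything below 10 considered active.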 A number with no mark means an inactive call. Activity calls are given as the source filed them.

These molecules were tested on HCT-15 colon (assay: NCI-60 one-dose screen, 48 h (100 = growth as untreated, 0 = no growth, -100 = all killed)). Details: 10 µM.

Structure (SMILES)	growth
NC1=CC(=O)C(=O)c2cccnc21	66.7%
Cc1cn(-c2cc(F)cc(NC(=O)c3ccc(C)c(Nc4nccc(-c5cccnc5)n4)c3)c2)cn1	74.9%
C/C(=C/CCC(C)[C@@H]1CC[C@]2(C)C3=C(CC[C@@]12C)[C@@]1(C)CCC(=O)C(C)(C)[C@@H]1CC3)C(=O)O (stereo not given in full)	-66.6% (active)
CCOC(=O)CN(c1sc(C)c(C)c1C(=O)OCC)S(=O)(=O)c1ccc(C)cc1	99.3%
Cc1c2c[n+](C(C)C)ccc2c(C)c2c1[nH]c1ccccc12	87.7%
CC(C)C1=C(O)C2=C(C(=O)C1=O)[C@@]1(C)CCCC(C)(C)[C@@H]1CC2	44.2%
CN(C)CCC1(c2ccccc2)CCN(C)C1=O (stereo not given)	102%
COc1ccc(/C(C#N)=C/c2ccccc2OC)cc1	23.8%
COc1cc2c(cc1NC(=O)C(Cl)Cl)-c1ccc(NC(=O)C(Cl)Cl)cc1C2	-7.21% (active)
Cn1c2ccccc2c2c3[nH][nH]c(=O)c3c3c4ccccc4[nH]c3c21	19.7%
COc1ccc(-c2nn(-c3cccc(Cl)c3)cc2-c2cc(-c3ccccc3)nc(N)n2)cc1	44.5%
COc1ccc(C(=O)c2ccccc2CN2C(=O)c3ccccc3C2=O)cc1	112%
COc1ccc(-c2nn(-c3cccc(Cl)c3)cc2-c2nc(N)[nH]c(=O)c2C#N)cc1	65.4%
O=C1/C=C/[C@@H](O)[C@@H]2C[C@@H](O)C[C@H]2/C=C/CCC[C@H](C(F)(F)F)O1	6.45% (active)
O=c1cn[nH]c2ccc(Br)cc12	104%
Cc1c2cnccc2c(C)c2c1oc1ccccc12	72.3%
COC(=O)C1OC1c1cc([N+](=O)[O-])ccc1OC (stereo not given)	103%
CCc1ccc(C2=NN(c3ccc(S(C)(=O)=O)cc3)C(=O)CC2)cc1	22.1%
COc1cc2c(cc1NC(=O)C(F)(F)F)-c1ccc(NC(=O)C(F)(F)F)cc1C2	106%
Cc1ccc(S(=O)(=O)N/N=C2\CCCc3ccccc32)cc1	109%

Structure (SMILES)	growth
O=C(c1ccccc1)N(C(=O)c1ccccc1)N1CCCC1	107%
CCOC(=O)C1C(C(=O)OCC)C2C(=O)C3C(C(=O)OCC)C(C(=O)OCC)C3C(=O)C12 (stereo not given)	103%
COc1ccc(-c2nn(-c3cccc(Cl)c3)cc2-c2cc(-c3ccccc3)[nH]c(=O)c2C#N)cc1	63.8%
CN(C)c1ncnc2c1nnn2C1OC(CO)C(O)C1O (stereo not given)	7.45% (active)
COc1ccccc1-n1c(-c2sc(NC(C)=O)nc2C)n[nH]c1=S	94.9%
CC(C)(C)OC(=O)CC(S(=O)(=O)c1ccccc1)S(=O)(=O)c1ccccc1	77.9%
O=C1/C(=C/c2cccc(F)c2)Cc2ccccc21	93.7%
COc1ccc(/C(=N\N)C(=O)c2ccccc2)cc1 (tested in a mixture with another compound)	91.1%
O=C(Nc1cc([N+](=O)[O-])c2[nH]c(=O)c3ccccc3c2c1)C(F)(F)F	81%
N#CC1=CC2CN(Cc3ccccc3)C1C1C(=O)N(c3ccccc3)C(=O)C21 (stereo not given)	96.5%
CCN(CCCNc1cc2c(c(N)c1S(=O)(=O)O)C(=O)c1ccccc1C2=O)c1ccccc1	107%
O=C1NC(=O)c2c(CCCSc3nc4ccccc4c(=O)n3CCc3ccccc3)cccc21	96%
COc1ccc(-c2nn(-c3cccc(Cl)c3)cc2-c2c(C#N)c(N)n(N)c(=O)c2C#N)cc1	94.9%
Nc1nc(-c2cccnc2)nc2c1sc(=S)n2-c1ccccc1	104%
CCOC(=O)C1=CSC2=NC3=C(CCC/C3=C\c3cc(OC)c(OC)c(OC)c3)C(c3cc(OC)c(OC)c(OC)c3)N12 (stereo not given)	57.7%
CCOC(=O)C1=CSC2=NC3=C(CCC/C3=C\c3ccc(Cl)cc3)C(c3ccc(Cl)cc3)N12 (stereo not given)	91.9%
O=C1CCn2c1c(O)c1ccccc1c2=O	114%
Cc1ccc(-c2c3c(N)nc(-c4cccnc4)nc3nc3c2c(C)nn3-c2ccccc2)cc1	84.4%
COc1ccc(-c2nn(-c3cccc(Cl)c3)cc2-c2c(C#N)c(=O)n3[nH]c(-c4ccccc4)nc3c2C#N)cc1	93.4%
CCOC(=O)/C(=C(\C)N)C1CC(=O)NC1=O (stereo not given)	103%

Each molecule was assayed on HT29 colon in the same assay as above. Details: 10 µM.

Structure (SMILES)	growth
NC1=CC(=O)C(=O)c2cccnc21	103%
Cc1cn(-c2cc(F)cc(NC(=O)c3ccc(C)c(Nc4nccc(-c5cccnc5)n4)c3)c2)cn1	2.89% (active)
C/C(=C/CCC(C)[C@@H]1CC[C@]2(C)C3=C(CC[C@@]12C)[C@@]1(C)CCC(=O)C(C)(C)[C@@H]1CC3)C(=O)O (stereo not given in full)	-65.8% (active)
CCOC(=O)CN(c1sc(C)c(C)c1C(=O)OCC)S(=O)(=O)c1ccc(C)cc1	111%
Cc1c2c[n+](C(C)C)ccc2c(C)c2c1[nH]c1ccccc12	21.5%
CC(C)C1=C(O)C2=C(C(=O)C1=O)[C@@]1(C)CCCC(C)(C)[C@@H]1CC2	99%
CN(C)CCC1(c2ccccc2)CCN(C)C1=O (stereo not given)	106%
COc1ccc(/C(C#N)=C/c2ccccc2OC)cc1	6.29% (active)
COc1cc2c(cc1NC(=O)C(Cl)Cl)-c1ccc(NC(=O)C(Cl)Cl)cc1C2	-35.3% (active)
Cn1c2ccccc2c2c3[nH][nH]c(=O)c3c3c4ccccc4[nH]c3c21	43.3%
COc1ccc(-c2nn(-c3cccc(Cl)c3)cc2-c2cc(-c3ccccc3)nc(N)n2)cc1	19.5%
COc1ccc(C(=O)c2ccccc2CN2C(=O)c3ccccc3C2=O)cc1	99.7%
COc1ccc(-c2nn(-c3cccc(Cl)c3)cc2-c2nc(N)[nH]c(=O)c2C#N)cc1	86.5%
O=C1/C=C/[C@@H](O)[C@@H]2C[C@@H](O)C[C@H]2/C=C/CCC[C@H](C(F)(F)F)O1	-28.3% (active)
O=c1cn[nH]c2ccc(Br)cc12	95.7%
Cc1c2cnccc2c(C)c2c1oc1ccccc12	72.8%
COC(=O)C1OC1c1cc([N+](=O)[O-])ccc1OC (stereo not given)	117%
CCc1ccc(C2=NN(c3ccc(S(C)(=O)=O)cc3)C(=O)CC2)cc1	11.5%
COc1cc2c(cc1NC(=O)C(F)(F)F)-c1ccc(NC(=O)C(F)(F)F)cc1C2	106%
Cc1ccc(S(=O)(=O)N/N=C2\CCCc3ccccc32)cc1	115%

Structure (SMILES)	growth
O=C(c1ccccc1)N(C(=O)c1ccccc1)N1CCCC1	102%
CCOC(=O)C1C(C(=O)OCC)C2C(=O)C3C(C(=O)OCC)C(C(=O)OCC)C3C(=O)C12 (stereo not given)	105%
COc1ccc(-c2nn(-c3cccc(Cl)c3)cc2-c2cc(-c3ccccc3)[nH]c(=O)c2C#N)cc1	55.6%
CN(C)c1ncnc2c1nnn2C1OC(CO)C(O)C1O (stereo not given)	0.427% (active)
COc1ccccc1-n1c(-c2sc(NC(C)=O)nc2C)n[nH]c1=S	104%
CC(C)(C)OC(=O)CC(S(=O)(=O)c1ccccc1)S(=O)(=O)c1ccccc1	104%
O=C1/C(=C/c2cccc(F)c2)Cc2ccccc21	94.6%
COc1ccc(/C(=N\N)C(=O)c2ccccc2)cc1 (tested in a mixture with another compound)	87.7%
O=C(Nc1cc([N+](=O)[O-])c2[nH]c(=O)c3ccccc3c2c1)C(F)(F)F	90.4%
N#CC1=CC2CN(Cc3ccccc3)C1C1C(=O)N(c3ccccc3)C(=O)C21 (stereo not given)	103%
CCN(CCCNc1cc2c(c(N)c1S(=O)(=O)O)C(=O)c1ccccc1C2=O)c1ccccc1	104%
O=C1NC(=O)c2c(CCCSc3nc4ccccc4c(=O)n3CCc3ccccc3)cccc21	90.3%
COc1ccc(-c2nn(-c3cccc(Cl)c3)cc2-c2c(C#N)c(N)n(N)c(=O)c2C#N)cc1	66.3%
Nc1nc(-c2cccnc2)nc2c1sc(=S)n2-c1ccccc1	94.6%
CCOC(=O)C1=CSC2=NC3=C(CCC/C3=C\c3cc(OC)c(OC)c(OC)c3)C(c3cc(OC)c(OC)c(OC)c3)N12 (stereo not given)	12.9%
CCOC(=O)C1=CSC2=NC3=C(CCC/C3=C\c3ccc(Cl)cc3)C(c3ccc(Cl)cc3)N12 (stereo not given)	82.8%
O=C1CCn2c1c(O)c1ccccc1c2=O	108%
Cc1ccc(-c2c3c(N)nc(-c4cccnc4)nc3nc3c2c(C)nn3-c2ccccc2)cc1	77.3%
COc1ccc(-c2nn(-c3cccc(Cl)c3)cc2-c2c(C#N)c(=O)n3[nH]c(-c4ccccc4)nc3c2C#N)cc1	96.9%
CCOC(=O)/C(=C(\C)N)C1CC(=O)NC1=O (stereo not given)	105%
